# Measured values taken from the supplement of paper PMC6992640.
# ± gives the standard deviation of the averaged measurements.
# Test system: WHIM30 (cells of a triple-negative basal-like breast cancer xenograft)
# Assay: cell viability (% of vehicle); higher = less cytotoxic
# Conditions: 10 µM; 72 h
# 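Note: PDX cells carrying CMV promoter-driven luciferase, viability read as total photon flux per second by IVIS imaging following D-luciferin, vehicle control 0.1% DMSO.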
row,SMILES,cell viability
1,COC(=O)C(c1ccccc1Cl)N1CCc2sccc2C1.O=S(=O)(O)O (centres undefined) [Clopidogrel],136 ± 6.6
2,CC(C)(C)C(=O)C(Oc1ccc(Cl)cc1)n1ccnc1 (centres undefined) [Climbazole],120 ± 8.6
3,CCCN(CCC)CCc1cccc2c1CC(=O)N2.Cl [Ropinirole HCl],126 ± 12
4,CCCC(=O)Nc1ccc(OCC(O)CNC(C)C)c(C(C)=O)c1.Cl (centres undefined) [Acebutolol HCl],131.6 ± 0.063
5,O=C(O)C=Cc1ccccc1 [Cinnamic acid],117.9 ± 0.11
6,Nc1nc(=O)c2nc(CNc3ccc(C(=O)NC(CCC(=O)O)C(=O)O)cc3)cnc2[nH]1 (centres undefined) [Folic acid],101 ± 8.4
7,OCC(O)CN1CCN(c2ccccc2)CC1 (centres undefined) [Dropropizine],101.7 ± 0.4
8,CN(C)CCC(c1ccccc1)c1ccccn1.O=C(O)C=CC(=O)O (centres undefined) [Pheniramine Maleate],124 ± 14
9,CC(C)(C)c1cc(NC(=O)Nc2ccc(-c3cn4c(n3)sc3cc(OCCN5CCOCC5)ccc34)cc2)no1 [Quizartinib (AC220)],193 ± 34
10,O=c1nc[nH]c2c1ncn2C1CCC(CO)O1 (centres undefined) [Didanosine],90.6 ± 1.1
11,CC1(C)SC2C(NC(=O)Cc3ccccc3)C(=O)N2C1C(=O)[O-].[Na+] (centres undefined) [Penicillin G Sodium],109 ± 5.6
12,CCCCC(=O)N(Cc1ccc(-c2ccccc2-c2nnn[nH]2)cc1)[C@H](C(=O)O)C(C)C.CCOC(=O)[C@H](C)C[C@@H](Cc1ccc(-c2ccccc2)cc1)NC(=O)CCC(=O)O,131 ± 11
13,Clc1ccc(COC(Cn2ccnc2)c2ccc(Cl)cc2Cl)c(Cl)c1 (centres undefined) [Miconazole],128 ± 3.7
14,O=C(O)[C@H](O)[C@@H](O)C(=O)O.c1cnc2cc3c(cc2n1)C1CNC[C@@H]3C1 [Varenicline Tartrate],158 ± 25
15,CN(C)CCC(c1ccc(Cl)cc1)c1ccccn1.O=C(O)C=CC(=O)O (centres undefined) [Chlorpheniramine Maleate],127 ± 12
16,Nc1nc(CC(=O)Nc2ccc(CCNCC(O)c3ccccc3)cc2)cs1 (centres undefined) [Mirabegron (YM178)],132 ± 4.2
17,CCCS(=O)c1ccc2nc(NC(=O)OC)[nH]c2c1 (centres undefined) [Albendazole Oxide],141.6 ± 1.2
18,C=C1C(CO)C(O)CC1n1cnc2c(=O)nc(N)[nH]c21.O (centres undefined) [Entecavir Hydrate],107 ± 9.8
19,Cc1ccccc1C(OCCN(C)C)c1ccccc1.O=C(O)CC(O)(CC(=O)O)C(=O)O (centres undefined) [Orphenadrine Citrate],100 ± 7.5
20,CCC(C)C(=O)OC1CC(C)C=C2C=CC(C)C(CCC3CC(O)CC(=O)O3)C21 (centres undefined) [Lovastatin],93.17 ± 0.92

row,SMILES,cell viability
1,CN1CCC(=C2c3ccccc3CCc3sccc32)CC1.O=C(O)CC(O)C(=O)O [Pizotifen Malate],173.9 ± 0.85
2,COCCCOc1cc(CC(CC(N)C(O)CC(C(=O)NCC(C)(C)C(N)=O)C(C)C)C(C)C)ccc1OC.COCCCOc1cc(CC(CC(N)C(O)CC(C(=O)NCC(C)(C)C(N)=O)C(C)C)C(C)C)ccc1OC.O=C(O)C=CC(=O)O (centres undefined) [Aliskiren Hemifumarate],140 ± 14
3,CC(C)C(N)C(=O)OCCOCn1cnc2c(=O)nc(N)[nH]c21.Cl (centres undefined) [Valaciclovir HCl],169 ± 13
4,CC1CCOC2Cn3cc(C(=O)NCc4ccc(F)cc4F)c(=O)c(O)c3C(=O)N12 (centres undefined),176 ± 20
5,CC(S)C(=O)NCC(=O)O (centres undefined) [Tiopronin (Thiola)],115 ± 4.5
6,CCCCC(=O)OC1CCC2C3CCc4cc(O)ccc4C3CCC12C (centres undefined) [Estradiol valerate],134 ± 9.2
7,NC1CCCCC1N.O=C([O-])C(=O)[O-].[Pt+2] (centres undefined) [Oxaliplatin],154 ± 2
8,COc1cc(Nc2ncc3c(n2)-c2ccc(Cl)cc2C(c2c(F)cccc2OC)=NC3)ccc1C(=O)O [MLN8237 (Alisertib)],156 ± 12
9,C[N+](C)(CCOc1ccccc1)Cc1ccccc1.O=C(O)c1cc2ccccc2cc1[O-] [Bephenium Hydroxynaphthoate],151 ± 20
10,CCC(C(C)O)n1ncn(-c2ccc(N3CCN(c4ccc(OCC5COC(Cn6cncn6)(c6ccc(F)cc6F)C5)cc4)CC3)cc2)c1=O (centres undefined) [Posaconazole],105 ± 18
11,NC(=O)C1CCCc2c1[nH]c1ccc(Cl)cc21 (centres undefined),161 ± 24
12,Nc1cc(C(Cl)=C(Cl)Cl)c(S(N)(=O)=O)cc1S(N)(=O)=O [Clorsulon],152 ± 7.4
13,Nc1nc(=O)c2ncn(COC(CO)CO)c2[nH]1 [Ganciclovir],142.4 ± 1.3
14,CNNCc1ccc(C(=O)NC(C)C)cc1.Cl [Procarbazine HCl],83.91 ± 0.74
15,CC(=O)N1CCN(c2ccc(OCC3COC(Cn4ccnc4)(c4ccc(Cl)cc4Cl)O3)cc2)CC1 (centres undefined) [Ketoconazole],122 ± 10
16,COC(=O)C1=C(C)NC(C)=C(C(=O)OC(C)C)C1c1cccc2nonc12 (centres undefined) [Isradipine (Dynacirc)],88.7 ± 3.6
17,Br.CN1CCCC1Cc1c[nH]c2ccc(CCS(=O)(=O)c3ccccc3)cc12 (centres undefined) [Eletriptan HBr],163 ± 24
18,CCN(CC)CCOC(=O)C(c1ccccc1)c1ccccc1.Cl [Adiphenine HCl],117 ± 17
19,CCCN1CCCCC1C(=O)Nc1c(C)cccc1C.Cl.O (centres undefined) [Ropivacaine hydrochloride monohydrate],100 ± 9.1
